From the supplement of paper PMC7156485

test system: HCC1569; test: H1.0 immunofluorescence intensity relative to DMSO (% of DMSO); higher = stronger H1.0 induction, active = 140 or more; conditions: concentration: 10 µM; 24 h
Summary of the method: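 Six fields per well were imaged at ×10 after the cells were fixed in 3.7% formaldehyde and stained with a rabbit anti-H1.0 antibody, an AlexaFluor 647 secondary and DAPI. The HCC1569 and TDF cells had been plated at 800 per well in 384-well plates (RPMI, 10% FBS) and treated in triplicate with compounds at 10 µM for 24 h at 37 °C. The values are the median of replicates of H1.0 nuclear intensity or cell number, as percent of the plate control. Smoothing for positional effects was applied to HCC1569 data.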
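Also: TDF is a line of transformed human dermal fibroblasts of mesenchymal origin.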

H1.0 immunofluorescence intensity, inactive:
CS(=O)(=O)O.Cc1ccc(N(CC2=NCCN2)c2cccc(O)c2)cc1 [Phentolamine mesylate] 99.6
CC[n+]1c(C=CN(C)c2ccccc2)n(-c2ccccc2)c2ccc(-c3nc4ccccc4s3)cc21.[I-] [Akt Inhibitor IV] 66.5
Cl.Cl.Nc1nccc(-c2c(-c3ccc(F)cc3)ncn2C2CCCCC2)n1 130
Oc1ccc(Cn2cc[nH]c2=S)cc1 [1-(4-Hydroxybenzyl)imidazole-2-thiol] 96.1
CCCCCCCNC1CCCC1CCCCCCC(=O)O (racemic) 89.4
NC(N)=NCCCCN=C(N)N.O=S(=O)(O)O [Arcaine sulfate] 92.3
O=c1nc[nH]c2c1ncn2C1CCC(CO)O1 (configuration not stated) [Didanosine] 109
